Tested on: Plasmodium falciparum
Assay: GSK_TCMDC: Inhibition of Plasmodium falciparum Dd2 in whole red blood cells, using parasite LDH activity as an index of growth. Test compounds present at 2uM
Assay type: functional

Compound | Inhibition
O=C(NCCN1CCOCC1)c1ccc(CNC(=O)c2ccc(O)c(-c3ccc(Cl)c(Cl)c3)c2)cc1 | 55%
CCCCCCN1CCN(Cc2cccc(NC(=O)c3ccc(Cl)c(Cl)c3)c2)CC1.O=C(O)C(F)(F)F | 51%
Cc1cc(C(=O)Nc2ccc3c(c2)CCN3C2CCN(Cc3ccc(O)cc3)C2)no1 (stereo unspecified) | 86%
CCOc1ccc(C(=O)Nc2ccc(-c3nc4ccccc4[nH]3)cc2)cc1[N+](=O)[O-] | 70%
Cc1nnc2c(N(C(=O)NCCc3ccccc3)C(=O)NCCc3ccccc3)cc3cc(Cl)ccc3n12 | 34%
CN1CCC(NCc2cccc(-c3ccc(S(=O)(=O)NCCN4CCCC4)s3)c2)CC1.O=C(O)C(F)(F)F | 1%
CC(C)Cc1nc(N)nc(N)c1-c1ccc(Cl)cc1 | 3%
COc1ccc2nccc([C@@H](O)CN3CCC(CO)(NCc4cc5ccccc5o4)CC3)c2c1.O=C(O)C(=O)O | 7%
Clc1cc(Cl)c2c(c1)C(NCCCNc1nc3ccccc3[nH]1)CCO2 (stereo unspecified) | 31%
COc1ccc2nccc([C@@H](O)CN3CCC(NCc4cc5ccc(Cl)cc5[nH]4)CC3)c2c1.O=C(O)C(=O)O | 61%
COc1ccc(CN(C)CCOc2ccc(NC(=O)c3cccc4c(=O)c5cc(SC)ccc5[nH]c34)cc2)cc1OC | 98%
CC(=O)Nc1ccc(OCCN(Cc2ccccc2C(F)(F)F)c2ccc(C#N)c(C(F)(F)F)c2)cc1 | 81%
Cc1nc(N)nc(N)c1-c1cc(Cl)c(N)c(Cl)c1 | 2%
C=CCOc1ccccc1CNCC(O)c1cc(Br)cs1 (stereo unspecified) | 72%
O=C(O)C(F)(F)F.O=S(=O)(NCCN1CCCC1)c1ccc(-c2cccc(CNCc3ccc(F)cc3)c2)cc1F | 36%
O=C(Nc1cccc(CN2CCCN(CC3CC3)CC2)c1)c1ccc(Cl)c(Cl)c1.O=C(O)C(F)(F)F | 5%
CCN(CC)CCN(Cc1ccc(-c2ccc(C(F)(F)F)cc2)cc1)C(=O)Cn1cc(CCCCc2cccc(F)c2F)c(=O)c2ccccc21.O=C(O)C(O)C(O)C(=O)O | 22%
Cc1ccc(-c2nc3cc(C(=O)NC4CCC(N5CCCc6ccc(C#N)cc6C5)CC4)ccc3[nH]2)cc1 (stereo unspecified) | 49%
O=C(Nc1ccc(OC2CCN(Cc3ccsc3)C2)c(Cl)c1)c1ccsc1.O=C(O)C(F)(F)F (stereo unspecified) | 70%
Cc1onc(-c2ccc(Cl)cc2)c1-c1ccnn1S(=O)(=O)c1ccc(Cl)cc1 | 99%
CS(=O)(=O)N1CC2(CCN(CCC(NC(=S)Nc3ccccc3)c3ccc(Cl)c(Cl)c3)CC2)c2ccccc21 (stereo unspecified) | 80%
COCCNCc1cccc(-c2ccc3c(Nc4cc(O)c(Cl)cc4F)ccnc3c2)c1 | 79%
O=c1cc(NCCCNC2CCCc3c2ccc2ccccc32)[nH]c2ccccc12 (stereo unspecified) | 30%
Cc1cc(C)c(NC(=O)NC2CCN(CCCCCNC(=O)/C=C/c3ccc(Cl)c(Cl)c3)C2)c(C)c1 (stereo unspecified) | 48%
CN(c1ccc(NC(=O)Nc2cccc(Cl)c2)cc1)c1ccnc(N)n1.Cl | 40%
OC1(c2ccccc2)c2cc(Cl)ccc2OC1c1nc2c(Cl)ccc(Cl)c2o1 (stereo unspecified) | 89%

Source: ChEMBL document CHEMBL1157539, “Thousands of chemical starting points for antimalarial lead identification” (Nature, 2010)
